# Measured values reported in PubChem BioAssay AID1209 (Sanford-Burnham Center for Chemical Genomics, 2008).
# Out of some 190,000 compounds screened, about 810 (0.43%) were called active. Cut-off read from the data, not from the text of the source: active = inhibition above about 50%; inactive = the rest. What follows is part of a selection rich in actives, with near analogues and random picks from the rest.
# Target: Mannose-6-phosphate isomerase (Homo sapiens) (UniProt P34949)
# Test: MPI enzyme activity inhibition – biochemical, fluorescence intensity, coupled assay, primary screen (AID 1209);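 note: plate controls were DMSO vehicle for no effect and wells lacking substrate for full effect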
# Details: purified PMI enzyme, at 20 µM, stronger effect = higher value
# Chain of Mannose-6-phosphate isomerase (Homo sapiens) (P34949 whole entry, looked up): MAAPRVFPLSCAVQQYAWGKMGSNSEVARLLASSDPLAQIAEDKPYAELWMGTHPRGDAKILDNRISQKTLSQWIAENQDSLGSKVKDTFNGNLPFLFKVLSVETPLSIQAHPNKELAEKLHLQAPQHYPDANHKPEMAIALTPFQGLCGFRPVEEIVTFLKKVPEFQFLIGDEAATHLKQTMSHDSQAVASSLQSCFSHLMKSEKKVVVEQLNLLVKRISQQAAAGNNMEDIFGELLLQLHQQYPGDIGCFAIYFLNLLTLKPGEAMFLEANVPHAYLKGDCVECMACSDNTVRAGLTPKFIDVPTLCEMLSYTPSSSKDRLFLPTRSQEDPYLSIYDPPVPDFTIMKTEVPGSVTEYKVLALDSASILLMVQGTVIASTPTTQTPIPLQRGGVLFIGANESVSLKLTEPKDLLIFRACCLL
row,Structure (SMILES),inhibition
1,Oc1ccc(C(=S)N2CCN(c3cccc(Cl)c3)CC2)cc1,59.2% (active)
2,CC(C)(Cl)C1Cc2cc3ccc(=O)oc3cc2O1 (stereo unspecified),6.2% (inactive)
3,CC(CSc1nnnn1-c1ccccc1)Cn1c(N2CCCC2)nc2c1c(=O)[nH]c(=O)n2C (stereo unspecified),1.7% (inactive)
4,COC(=O)c1ccc(C(=O)OC)c(NC(=O)CN2CCCCC2)c1,4.7% (inactive)
5,CSc1nc2sc(-c3ccccc3)cc2c(=O)n1N,-6.6% (inactive)
6,N#Cc1c(NCCCO)nc(-c2ccccc2)c2c1CCCC2,13.8% (inactive)
7,CCOC(=O)Cc1csc(NC(=O)c2cc(=O)c3ccccc3o2)n1,-7.8% (inactive)
8,Cc1[nH]n(-c2ccccc2)c(=O)c1C=Nc1ccc(S(=O)(=O)N(C)C)cc1,-3.8% (inactive)
9,CC(C)CC(=O)N1CCN(Cc2ccc3c(c2)OCO3)CC1,3.6% (inactive)
10,COc1ccc(/C=N/Nc2nc(N3CCCC3)nc(N3CCCC3)n2)cc1O,-10.3% (inactive)
11,CN(C)S(=O)(=O)c1cccc(NC(=S)Nc2ccc3cn[nH]c3c2)c1,44.4% (inactive)
12,Cc1cc(=O)n2cccc(O)c2n1,71% (active)
13,CCN=c1scc(-c2cccs2)n1/N=C/c1cc(OC)ccc1O,-5% (inactive)
14,NNC(=O)c1cc(O)c(O)c(O)c1,51.2% (active)
15,CC(=O)NC1C(=O)N=C(SCC(=O)NC2CCCCC2)NC1=O (stereo unspecified),-8.4% (inactive)
16,Cc1ccc(NC(=S)N(CCCN2CCC(C)CC2)Cc2ccco2)cc1C,-3.2% (inactive)
17,Cc1ccc(-c2nc3ccccc3c(=O)n2NC(=S)N(C)C)cc1,16.6% (inactive)
18,O=C(Nc1ccc(N=Nc2ccccc2)cc1)c1cccc(Cl)c1,7.7% (inactive)
19,C(=C\c1ccccc1)/C=N/Nc1nc(N2CCOCC2)nc(N2CCOCC2)n1,-1.4% (inactive)
20,CCOc1cccc(CNc2ccc(O)cc2)c1OCc1ccccc1Cl,28.5% (inactive)
21,CC(OC(=O)C1=COCCO1)C(=O)Nc1cc(S(=O)(=O)N2CCCCC2)ccc1Cl (stereo unspecified),-6.3% (inactive)
22,COc1c(C(O)CC(C)C)ccc2c1C(=O)OCc1cc(C)cc(O)c1O2 (stereo unspecified),23.7% (inactive)

row,Structure (SMILES),inhibition
1,COc1cc(/C=c2\sc3nc(=O)c(-c4ccccc4)nn3c2=O)ccc1OCCC(C)C,-1.8% (inactive)
2,Cc1ccc(-c2nnn(CC(=O)N(CC(=O)NC3CCCC3)c3ccc(F)c(Cl)c3)n2)o1,-4.8% (inactive)
3,O=C(CCCOc1ccccc1)N1CCN(c2ccccn2)CC1,0.9% (inactive)
4,Cc1ccc2cc(CN(CC3CCCO3)C(=S)NCc3ccco3)c(=O)[nH]c2c1 (stereo unspecified),54.6% (active)
5,O=C1/C(=C/Nc2ccc3c(c2)OCO3)CCc2ccccc21,96.4% (active)
6,O=C(CSc1nnnn1C1CCCC1)Nc1cccc(NC(=O)c2ccco2)c1,8.3% (inactive)
7,CCN(CC)C(=O)c1c(NC(=O)c2ccccc2)sc(C)c1C,-0.5% (inactive)
8,CCC(=O)Nc1ccc(OCc2nc3ccccc3s2)cc1,25% (inactive)
9,CCCn1c(=O)c2ccccc2n2c(SCCOc3ccc(C)cc3)nnc12,12.7% (inactive)
10,Cc1cccc(NC(=S)NNC(=O)c2csc(C)c2)c1,-3.7% (inactive)
11,COc1ccc(C(=O)NCC(=O)OCC(=O)N2CC(C)CC(C)C2)cc1 (stereo unspecified),8.6% (inactive)
12,CCOC(=O)c1ccc(N=c2scc(C)n2CC)cc1,-8.8% (inactive)
13,CN(C)c1cccc(C(=O)NCC2CCCO2)c1 (stereo unspecified),9.2% (inactive)
14,COc1ccccc1OCC(=O)Nc1ccc(O)cc1C(=O)O,-4% (inactive)
15,CC(C)Oc1ccc(OCCn2c(=S)[nH]c3c(N)ncnc32)cc1,54.9% (active)
16,CC(C)c1ccc(S(=O)(=O)/N=C2/C=C(Sc3ncn[nH]3)C(=O)c3ccccc32)cc1,95.1% (active)
17,O=C(COc1ccccc1[N+](=O)[O-])N/N=C/c1ccc(O)c([N+](=O)[O-])c1,-10.2% (inactive)
18,O=C(OCC1O[C@@H](OC(=O)c2cc(O)c(O)c(O)c2)[C@@H](OC(=O)c2cc(O)c(O)c(O)c2)[C@@H](OC(=O)c2cc(O)c(O)c(O)c2)[C@@H]1OC(=O)c1cc(O)c(O)c(O)c1)c1cc(O)c(O)c(O)c1 (stereo partly specified),57.2% (active)
19,CCOC(=O)c1cccc(NC(=O)CSc2nnnn2C)c1,-7.4% (inactive)
20,Cc1onc(-c2ccccc2)c1C(=O)Nc1nnc(COc2ccc(Cl)cc2)s1,76.2% (active)
21,O=C(CSc1nc2cc(S(=O)(=O)N3CCOCC3)ccc2o1)Nc1c(F)cccc1F,31.9% (inactive)
22,Cc1ccc(NC(=O)CN(C)S(=O)(=O)c2cccc3cccnc23)cc1,11.9% (inactive)

row,Structure (SMILES),inhibition
1,C=CCN1C(=O)S/C(=C/c2ccc(Sc3nc4ccccc4[nH]3)o2)C1=O,44.5% (inactive)
2,CCn1c(SCC(=O)N2CCCC2)nc2c(c1=O)SC(C)C2 (stereo unspecified),0.5% (inactive)
3,O=c1cc(-c2ccc(O)cc2)oc2cc(O)c(C3OC(CO)C(O)C(O)C3O)c(O)c12 (stereo unspecified),7.9% (inactive)
4,CN1c2ccccc2N(C)C1(C)c1ccccc1,26.1% (inactive)
5,Cc1ccc(OC(=O)C(F)(F)F)c2c1NCCC2,16.6% (inactive)
6,CN1CCc2cc3c(c4c2[C@H]1[C@H](O)c1ccccc1-4)OCO3,15.6% (inactive)
7,COc1cccc(-c2nc(CS(=O)(=O)CC(=O)Nc3cccc(C)c3C)c(C)o2)c1,7.1% (inactive)
8,COc1cc(C(=O)NNC(=S)Nc2ccc(S(N)(=O)=O)cc2)cc(OC)c1OC,56.6% (active)
9,O=S(=O)(Nc1ccc(Cl)cc1)c1ccc(N2CCOCC2)c(NC(=S)NC2CC2)c1,61.3% (active)
10,Cc1cc(=O)n(-c2ccc(C(=O)O)cc2)[nH]1,-22.8% (inactive)
11,O=C(/C=C/c1ccc(Br)cc1)NC(=S)NNC(=O)c1ccco1,-1.2% (inactive)
12,Nc1nnc(SCc2ccccc2F)n1-c1ccccc1,3.6% (inactive)
13,CCCn1c(SCC(=O)Nc2cc(S(=O)(=O)N3CCOCC3)ccc2OC)n[nH]c1=O,-2% (inactive)
14,CC(NC(=O)/C=C/c1ccco1)c1nc2ccccc2n1Cc1c(Cl)cccc1Cl (stereo unspecified),-4.3% (inactive)
15,COc1ccc(/C=C2\N=C(C)N(c3ccc(C(=O)O)cc3)C2=O)cc1OC,-0.2% (inactive)
16,CCc1c(C)nc2ncnn2c1NC1CCCc2ccccc21 (stereo unspecified),15% (inactive)
17,Cc1ccc2nc(N(CCCN(C)C)C(=O)COc3ccc(Cl)cc3)sc2c1,-9.9% (inactive)
18,CC[n+]1ccc(/C=C/c2ccc(N(C)C)cc2)c2ccccc21,1% (inactive)
19,Cc1cc(C)c2sc(N(CCCN(C)C)C(=O)COc3ccc(Cl)cc3)nc2c1,50.2% (active)
20,CCN1C(=O)C(F)(CC)C(=O)c2ccccc21 (stereo unspecified),2.2% (inactive)
21,O=C1Nc2ccccc2C12OCCO2,-6.7% (inactive)
22,O=C(CN1CCN(Cc2ccccc2)CC1)N1CCCCCC1,60.7% (active)
